Whole data set: some 16,000 sequences, median “rpm ratio (pull-down/input)” near 0.5, cut for the highest 2% near 5.5. Many of the other results were omitted from the sample, so the highest values are more common in it than they were.
Target: T1, MBP-FoxP3dN (Mus musculus, UniProt Q99JB6 188-423)
T1 sequence: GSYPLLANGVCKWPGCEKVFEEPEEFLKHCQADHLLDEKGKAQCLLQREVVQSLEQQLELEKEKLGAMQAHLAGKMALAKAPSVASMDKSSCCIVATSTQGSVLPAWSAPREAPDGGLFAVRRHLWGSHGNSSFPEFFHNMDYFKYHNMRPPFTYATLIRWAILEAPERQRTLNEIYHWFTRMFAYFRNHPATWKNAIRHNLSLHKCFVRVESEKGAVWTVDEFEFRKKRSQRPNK
Assay: PD-seq (MBP pull-down with sequencing); 20 mM Tris-HCl pH 7.5, 100 mM NaCl, 1.5 mM MgCl2, 0.4 uM protein, 0.1 uM dsDNA library, 30 min, room temperature, amylose pull-down; high values mean tight binding
Details: protein: recombinant; tags: His6-MBP; chain copies: 2; dsDNA, one strand shown
Summary of the method: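 A fragment of mouse FoxP3 or FoxP1 without its N-terminus, carrying a His6-MBP tag and produced in E. coli, was combined at 0.4 µM with a 0.1 µM degenerate double-stranded DNA library filled in with Klenow. The mixture sat for 30 min at room temperature in Tris pH 7.5 buffer containing NaCl and MgCl2. Protein–DNA complexes were captured on amylose resin, washed three times, and the DNA was freed with proteinase K, barcoded by PCR and sequenced on Illumina. Binding is expressed as reads-per-million enrichment of pull-down over input, with replicates pooled.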

Row | Sequence | binding signal
1 | GATGATTGTTCTCCCAGCTGATGAATTCCCATTTTCGAGTAAACAAATTTTCCTAATCTTTCTGTTCAAGCGCCATCTAC | 0.336 RPM ratio (pull-down/input)
2 | GATGATTGTTCTCCCAGCTGATGAATTGGATCGTTCGAGTAAACAAATTTTCCTAATCTTTCTGTTCAAGCGCCATCTAC | 0.402 RPM ratio (pull-down/input)
3 | GATGATTGTTCTCCCAGCTGATGAATTTGCCGATTCGAGTAAACAAATTTTCCTAATCTTTCTGTTCAAGCGCCATCTAC | 0.474 RPM ratio (pull-down/input)
4 | GATGATTGTTCTCCCAGCTGATGAATTTTTTAGTTCGAGTAAACAAATTTTCCTAATCTTTCTGTTCAAGCGCCATCTAC | 0.299 RPM ratio (pull-down/input)
5 | GATGATTGTTCTCCCAGCTGATGAATTAGCCGACTCGAGTAAACAAATTTTCCTAATCTTTCTGTTCAAGCGCCATCTAC | 0.205 RPM ratio (pull-down/input)
6 | GATGATTGTTCTCCCAGCTGATGAATTATTTGTTTCGAGTAAACAAATTTTCCTAATCTTTCTGTTCAAGCGCCATCTAC | 4.2 RPM ratio (pull-down/input)
7 | GATGATTGTTCTCCCAGCTGATGAATTGAGACTATCGAGTAAACAAATTTTCCTAATCTTTCTGTTCAAGCGCCATCTAC | 0.692 RPM ratio (pull-down/input)
8 | GATGATTGTTCTCCCAGCTGATGAATTGTGCATTTCGAGTAAACAAATTTTCCTAATCTTTCTGTTCAAGCGCCATCTAC | 7.44 RPM ratio (pull-down/input)
9 | GATGATTGTTCTCCCAGCTGATGAATTTTTTACCTCGAGTAAACAAATTTTCCTAATCTTTCTGTTCAAGCGCCATCTAC | 0.228 RPM ratio (pull-down/input)
10 | GATGATTGTTCTCCCAGCTGATGAATTCGAACACTCGAGTAAACAAATTTTCCTAATCTTTCTGTTCAAGCGCCATCTAC | 0.457 RPM ratio (pull-down/input)
11 | GATGATTGTTCTCCCAGCTGATGAATTCGACAGGTCGAGTAAACAAATTTTCCTAATCTTTCTGTTCAAGCGCCATCTAC | 0.284 RPM ratio (pull-down/input)
12 | GATGATTGTTCTCCCAGCTGATGAATTGAGGACGTCGAGTAAACAAATTTTCCTAATCTTTCTGTTCAAGCGCCATCTAC | 0.248 RPM ratio (pull-down/input)
13 | GATGATTGTTCTCCCAGCTGATGAATTCGAGCCATCGAGTAAACAAATTTTCCTAATCTTTCTGTTCAAGCGCCATCTAC | 1.13 RPM ratio (pull-down/input)
14 | GATGATTGTTCTCCCAGCTGATGAATTATAGAACTCGAGTAAACAAATTTTCCTAATCTTTCTGTTCAAGCGCCATCTAC | 0.249 RPM ratio (pull-down/input)
15 | GATGATTGTTCTCCCAGCTGATGAATTGATTCTCTCGAGTAAACAAATTTTCCTAATCTTTCTGTTCAAGCGCCATCTAC | 0.395 RPM ratio (pull-down/input)
16 | GATGATTGTTCTCCCAGCTGATGAATTTCGCAATTCGAGTAAACAAATTTTCCTAATCTTTCTGTTCAAGCGCCATCTAC | 4.55 RPM ratio (pull-down/input)

Row | Sequence | binding signal
17 | GATGATTGTTCTCCCAGCTGATGAATTGAGCACGTCGAGTAAACAAATTTTCCTAATCTTTCTGTTCAAGCGCCATCTAC | 0.919 RPM ratio (pull-down/input)
18 | GATGATTGTTCTCCCAGCTGATGAATTTCTCGCATCGAGTAAACAAATTTTCCTAATCTTTCTGTTCAAGCGCCATCTAC | 0.861 RPM ratio (pull-down/input)
19 | GATGATTGTTCTCCCAGCTGATGAATTTGGTGAGTCGAGTAAACAAATTTTCCTAATCTTTCTGTTCAAGCGCCATCTAC | 0.814 RPM ratio (pull-down/input)
20 | GATGATTGTTCTCCCAGCTGATGAATTAAGACGATCGAGTAAACAAATTTTCCTAATCTTTCTGTTCAAGCGCCATCTAC | 0.207 RPM ratio (pull-down/input)
21 | GATGATTGTTCTCCCAGCTGATGAATTTTGCGCATCGAGTAAACAAATTTTCCTAATCTTTCTGTTCAAGCGCCATCTAC | 1.98 RPM ratio (pull-down/input)
22 | GATGATTGTTCTCCCAGCTGATGAATTGTTTATCTCGAGTAAACAAATTTTCCTAATCTTTCTGTTCAAGCGCCATCTAC | 6.57 RPM ratio (pull-down/input)
23 | GATGATTGTTCTCCCAGCTGATGAATTGTGTCCCTCGAGTAAACAAATTTTCCTAATCTTTCTGTTCAAGCGCCATCTAC | 2.1 RPM ratio (pull-down/input)
24 | GATGATTGTTCTCCCAGCTGATGAATTGTAGCATTCGAGTAAACAAATTTTCCTAATCTTTCTGTTCAAGCGCCATCTAC | 5.76 RPM ratio (pull-down/input)
25 | GATGATTGTTCTCCCAGCTGATGAATTGTGAGGCTCGAGTAAACAAATTTTCCTAATCTTTCTGTTCAAGCGCCATCTAC | 0.816 RPM ratio (pull-down/input)
26 | GATGATTGTTCTCCCAGCTGATGAATTGTGTTCATCGAGTAAACAAATTTTCCTAATCTTTCTGTTCAAGCGCCATCTAC | 1.77 RPM ratio (pull-down/input)
27 | GATGATTGTTCTCCCAGCTGATGAATTTGTTATTTCGAGTAAACAAATTTTCCTAATCTTTCTGTTCAAGCGCCATCTAC | 7.62 RPM ratio (pull-down/input)
28 | GATGATTGTTCTCCCAGCTGATGAATTGGGAAGGTCGAGTAAACAAATTTTCCTAATCTTTCTGTTCAAGCGCCATCTAC | 0.234 RPM ratio (pull-down/input)
29 | GATGATTGTTCTCCCAGCTGATGAATTATTGTTTTCGAGTAAACAAATTTTCCTAATCTTTCTGTTCAAGCGCCATCTAC | 3.7 RPM ratio (pull-down/input)
30 | GATGATTGTTCTCCCAGCTGATGAATTATTTCATTCGAGTAAACAAATTTTCCTAATCTTTCTGTTCAAGCGCCATCTAC | 0.381 RPM ratio (pull-down/input)
31 | GATGATTGTTCTCCCAGCTGATGAATTTGTTGGCTCGAGTAAACAAATTTTCCTAATCTTTCTGTTCAAGCGCCATCTAC | 7 RPM ratio (pull-down/input)

Source: article PMC12820563, “FoxP3 forms a head-to-head dimer in vivo and stabilizes its multimerization on adjacent microsatellites”
